The full list was thinned out, with hits kept by preference.
GIRK2 activator – GIRK2 channel activators by thallium flux | P48051 | HEK293 GIRK2/NPY4 cells, thallium flux fluorescence | activation (% efficacy), % for hits at 37.5 µM | 34,000 tested, under 10 active | AID 1259324;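 active = primary screen hit, no activity in plain HEK293 cells, and in GIRK2-only cells above 5% efficacy rising with concentration; inactive = the rest, including fluorescent compounds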;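 note: efficacy is normalized control-subtracted fluorescence 15 s after thallium addition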
AMPAR-TARP mod – modulators of AMPA receptor GluA2-stargazin complexes | HEK293 GluA2+stargazin, membrane potential dye (FDSS), glutamate EC50; hits were called plate by plate, in both directions | calls only at 30 µM | actives 3.5% (n = 40,000) | AID 1259245;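 active = any of four per-well response measures lying three or more SD from its plate-wide compound average, in either direction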
* hit, by the source's call; ! = not confirmed by another sample.

How did Cc1cc(C)n(CCNC(=O)Cn2c(-c3cnccn3)nc3ccccc32)n1 do in these assays?
GIRK2 activator: inactive; AMPAR-TARP mod: inactive

How did COc1ccc(S(=O)(=O)NCC(O)c2ccsc2)c(C)c1 (stereo not given) do in these assays?
GIRK2 activator: inactive; AMPAR-TARP mod: inactive

How did O=C(NCCS(=O)(=O)N1CCN(Cc2ccccc2)CC1)c1c(F)cccc1Cl do in these assays?
GIRK2 activator: inactive; AMPAR-TARP mod: inactive

How did COc1ccc(C(=O)NC2=N/C(=C(/C#N)C(=O)NC3CCCCC3)c3ccccc32)cc1 do in these assays?
GIRK2 activator: inactive; AMPAR-TARP mod: inactive

Results for CCCCc1ccc(N2CC(C)Cn3c2nc2c3c(=O)n(C(C)C(=O)OC)c(=O)n2C)cc1 (stereo not given) ?
AMPAR-TARP mod: inactive

How did O=C(CSc1nc(=O)n(CCO)c2c1CCCC2)N1CCc2ccccc21 do in these assays?
GIRK2 activator: inactive; AMPAR-TARP mod: inactive

Results for NC(=O)CSc1nc(-c2ccccc2)c(NC(=O)CCCc2ccccc2)s1 ?
GIRK2 activator: inactive; AMPAR-TARP mod: active

How did CSc1ccccc1C(=O)N(CCc1ccccc1)Cc1ccccn1 do in these assays?
GIRK2 activator: inactive; AMPAR-TARP mod: inactive

Results for COc1ccc(CC(=O)Nc2ccc(CC(=O)N3CCCC3)cc2)cc1 ?
GIRK2 activator: inactive; AMPAR-TARP mod: inactive

How did CCc1ccccc1NC(=O)Cn1nc(SC)c(S(=O)(=O)c2ccc(F)cc2)c1N do in these assays?
AMPAR-TARP mod: inactive

Results for Cc1ccc(OCC(=O)Nc2ccc3c(c2)N(S(=O)(=O)c2ccccc2)CCC3)cc1 ?
AMPAR-TARP mod: inactive

Results for COc1ccc(CCNC(=O)C2(C#N)CC2)cc1OC ?
GIRK2 activator: inactive

What do the screens show for `Cc1cc(C)c(C)c(OCC(O)CN2CC(C)CC(C)C2)c1` (stereo not given)?
GIRK2 activator: inactive; AMPAR-TARP mod: active

What do the screens show for `CC(c1ccccc1)n1c(N2CCCC2)nc2c1c(=O)n(C)c(=O)n2C` (stereo not given)?
GIRK2 activator: inactive; AMPAR-TARP mod: inactive

How did O=C(c1cc2ccccc2oc1=O)N1CCC2(CC1)NC(=O)N(CCc1ccccc1)C2=O do in these assays?
GIRK2 activator: inactive; AMPAR-TARP mod: inactive

Results for COc1ccccc1-c1cnn2c(NCCc3ccccc3)cc(C)nc12 ?
GIRK2 activator: inactive; AMPAR-TARP mod: active

How did COc1ccc(S(=O)(=O)NCC(c2ccsc2)N2CCOCC2)cc1F (stereo not given) do in these assays?
GIRK2 activator: inactive; AMPAR-TARP mod: inactive

What do the screens show for `Cn1c(=O)c2c(SCCO)ccnc2n(C)c1=O`?
AMPAR-TARP mod: inactive

What do the screens show for `Cc1ccsc1C(O)CNC(=O)C1(c2ccc(Cl)cc2)CCCC1` (stereo not given)?
GIRK2 activator: inactive; AMPAR-TARP mod: inactive

Results for COCCn1c(N)c(-c2nc3ccccc3n2C)c2nc3ccccc3nc21 ?
GIRK2 activator: inactive; AMPAR-TARP mod: active

Results for COc1ccc(-n2nnnc2SC(C)C(=O)Nc2nccs2)cc1 (stereo not given) ?
AMPAR-TARP mod: active

Results for COC(=O)N1CCC(CNC(=O)/C=C/c2cccs2)CC1 ?
GIRK2 activator: inactive; AMPAR-TARP mod: inactive

What do the screens show for `COc1cc(/C=C/C(=O)N2CCC(C)CC2)ccc1OCc1ccccc1`?
GIRK2 activator: inactive; AMPAR-TARP mod: active!

How did CCn1nccc1C(=O)Nc1nnc(-c2ccc(OC)cc2OC)o1 do in these assays?
GIRK2 activator: inactive; AMPAR-TARP mod: active

What do the screens show for `CCCn1c(=O)c2c(N3CCN(C(=O)c4ccco4)CC3)c(C)cnc2n(C)c1=O`?
AMPAR-TARP mod: inactive

What do the screens show for `C=CCn1c(N/N=C/c2cccc(OC)c2O)nc2c1c(=O)n(C)c(=O)n2C`?
AMPAR-TARP mod: active

How did COc1ccc(OC)c2sc(NC(=O)c3ccnn3C)nc12 do in these assays?
AMPAR-TARP mod: active

How did O=C(CCc1ccccc1)Nc1ccc2c(c1)CN(S(=O)(=O)c1ccccc1)CC2 do in these assays?
GIRK2 activator: inactive; AMPAR-TARP mod: inactive

How did Cn1cccc(C(=O)N2CCC(CNC(=O)C(=O)Nc3ccon3)CC2)c1=O do in these assays?
GIRK2 activator: inactive; AMPAR-TARP mod: inactive

Results for CCc1ccc(S(=O)(=O)Nc2ccc3c(c2)N(C(=O)C(C)(C)C)CC3)s1 ?
GIRK2 activator: inactive; AMPAR-TARP mod: active

Results for O=C(CCc1csc(NS(=O)(=O)c2ccccc2)n1)Nc1ccc(OC(F)(F)F)cc1 ?
GIRK2 activator: inactive; AMPAR-TARP mod: inactive

Results for Cn1c(=O)c(C(=O)NCc2ccc3c(c2)OCO3)cc2cccnc21 ?
GIRK2 activator: inactive; AMPAR-TARP mod: inactive

How did COCC(=O)N1CCCc2ccc(NC(=O)CCSc3ccccc3)cc21 do in these assays?
GIRK2 activator: inactive; AMPAR-TARP mod: active

Source: PubChem
